Assay [1] can be described thus: inhibitors of TNFa-induced NFkB p65 translocation, primary screen, imaging, HUVEC, MLSMR starter and 10KST1 sets (AID 438).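 Further: compound added about 3h40 before a 20 min TNFalpha stimulation.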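 On inhibition: signal is the nuclear over cytoplasmic p65 intensity ratio per well.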 Conditions: HUVEC TNFa-induced p65 nuclear translocation; cell count: measured here: nuclei count (cytotoxicity indicator), at 2.08 µM; inhibition: at 2 µM, stronger effect = higher value, 0% TNFa-plus-vehicle, 100% no-TNFa wells.
Assay [2] can be described thus: reduction of polyQ htt aggregates in cells – imaging, exon1htt(103Q)mCFP cells, high-content imaging, primary screen (AID 483;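 active means visual image review flags a hit and inhibition of aggregation exceeds 20%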;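 further: compound exposure lasted 3 days before fixation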;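 on nuclei count: percent of the per-plate median nuclei count of sample wells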). Conditions: exon1htt(103Q)mCFP cell line, aggregate imaging, at 2 µM; inhibition of aggregation: stronger effect = higher value; nuclei count: measured here: cell count, toxicity.
Assay [3] can be described thus: endothelial E-selectin expression blockers – imaging, HUVEC, immunofluorescence, MLSMR starter and 10KST1 sets, primary screen (AID 487;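 active means visually confirmed hit in the image check and inhibition above 20%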;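 on inhibition: signal is fraction of cell area covered by stained E-selectin grains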;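 on nuclei count: 100% = median nuclei count of all wells on the same plate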). Conditions: HUVEC TNFalpha-induced E-selectin immunofluorescence imaging, at 2 µM; inhibition: stronger effect = higher value; nuclei count: measured here: cell number, toxicity.
In assay [4] the target is Voltage-gated potassium channel subunit beta-2 (Rattus norvegicus) (UniProt P62483). Description: inhibitors of rat Kvbeta2 reductase activity – biochemical, NADPH fluorescence, primary screen (AID 622;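 active means fluorescence slope higher than the sample average by over 3 SD, cut at about -0.22 in these data, passing the limit was not always enough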;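 further: slope of raw intensity against log time taken from 70 to 1610 s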). Conditions: recombinant KvBeta, 4-cyanobenzaldehyde reduction, at 10 µM, stronger effect = higher value.
Assay [5] shares this target. In words: enhancers of rat Kvbeta2 NADPH turnover – biochemical, NADPH fluorescence, primary screen (AID 623;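 active means NADPH fluorescence slope more negative than the mean of all samples by about 3 SD, 99.7% confidence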;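 further: fluorescence intensity change per second fitted from 20 to 320 s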). Conditions: Recombinant KvBeta, NADPH fluorescence decrease slope, 10 min; at 10 µM; stronger effect = lower value.
For assay [6], the target named is Alpha-2C adrenergic receptor (Homo sapiens) (UniProt P18825). Description: compounds altering alpha2C-coupled GIRK flux – cell-based, HEK293 alpha2C/GIRK1/2, thallium flux, primary screen (AID 624;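 active means fluorescence slope after compound addition differing from the mean of all screened samples at 99.7% confidence, in either direction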;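 further: slope of fluorescence ratio to pre-addition baseline per second over 15 to 24 s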). Conditions: thallium flux BTC fluorescence, at 10 µM, actives lie on both sides.
Assay [7] can be described thus: blockers of RIG-like receptor reporter activation – cell-based, Sendai virus stimulus, luciferase, 10K MLSCN set, TLR/RLR signaling modifier project, primary screen (AID 602276;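 active means inhibition at or above 50% at 10 µM; inactive means inhibition below 50%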;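 further: firefly luciferase from ISG56 promoter only with Renilla not read in this screen; 0% = Sendai virus plus DMSO and 100% = medium plus DMSO without virus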). Conditions: HEK293 RL24 IRF3 luciferase reporter, at 10 µM, stronger effect = higher value. For orientation: In a reporter assay the amount or activity of a reporter protein is the signal.
Assay [8] in a line: TLR3 IRF3 reporter activation blockers – cell-based, poly I:C stimulus, luciferase, 10K MLSCN set, primary screen (AID 602277;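 active means inhibition of the reporter signal at or above 50%; inactive means inhibition below 50%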). Conditions: HEK293-TLR3 RL24 IRF3 luciferase reporter, at 10 µM, stronger effect = higher value.

The structures appear in SMILES notation. Calls of active or inactive are those of the source.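 How the source made its calls, unless noted: active means inhibition above 20% together with a positive visual image hit; inconclusive means visual image hit but inhibition not above 20%; inactive means no visual image hit.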

Sequence of Voltage-gated potassium channel subunit beta-2 (Rattus norvegicus) (P62483 whole entry, looked up): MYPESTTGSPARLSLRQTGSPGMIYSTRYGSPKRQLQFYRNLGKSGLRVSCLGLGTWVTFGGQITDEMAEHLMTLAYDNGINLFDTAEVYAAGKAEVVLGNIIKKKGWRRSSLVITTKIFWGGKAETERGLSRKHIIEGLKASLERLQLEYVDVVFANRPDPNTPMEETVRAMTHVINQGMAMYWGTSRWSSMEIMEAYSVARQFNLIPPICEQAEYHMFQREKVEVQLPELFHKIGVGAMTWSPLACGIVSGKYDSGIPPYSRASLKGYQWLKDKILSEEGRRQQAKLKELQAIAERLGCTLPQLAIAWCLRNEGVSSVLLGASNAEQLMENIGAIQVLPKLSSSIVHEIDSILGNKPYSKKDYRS
Sequence of Alpha-2C adrenergic receptor (Homo sapiens) (P18825 whole entry, looked up): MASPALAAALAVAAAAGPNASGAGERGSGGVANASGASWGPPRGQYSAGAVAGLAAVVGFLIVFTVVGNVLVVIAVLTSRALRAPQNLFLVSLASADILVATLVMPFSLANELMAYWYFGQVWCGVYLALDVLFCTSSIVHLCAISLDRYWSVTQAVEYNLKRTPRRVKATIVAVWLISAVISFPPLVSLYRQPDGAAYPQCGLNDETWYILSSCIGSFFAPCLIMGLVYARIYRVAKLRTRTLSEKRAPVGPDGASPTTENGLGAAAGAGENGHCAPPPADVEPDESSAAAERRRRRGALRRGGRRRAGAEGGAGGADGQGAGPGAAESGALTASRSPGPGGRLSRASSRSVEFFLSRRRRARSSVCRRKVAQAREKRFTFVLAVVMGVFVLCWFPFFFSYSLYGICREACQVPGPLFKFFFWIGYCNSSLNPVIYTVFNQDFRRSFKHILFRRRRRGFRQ

By inhibition is commonly meant the change of the read-out against control, counted positive when it falls. For `CN(C(=O)C1CCCO1)c1nnc(-c2ccncc2)s1` (centres undefined), the cell count in assay [1] amounted to 279. Moreover, the inhibition is -2.1% (inactive) in assay [1], -10.8% (inactive) in assay [3], -12% (inactive) in assay [7] and -17.4% (inactive) in assay [8]. In addition, in assay [2], the inhibition of aggregation is 4.6% (inactive). In addition, the nuclei count in assay [2] and in assay [3] was 103% in each case. For the same compound, the fluorescence slope in assay [4] is -0.322 (inactive). In assay [5], the NADPH fluorescence slope was -4.6e-05 (inactive). Besides, in assay [6], the slope was 0.00538 (inactive).

For `O=C(NC(=O)c1cccc(F)c1)OC[C@@H]1CCCN2CCCC[C@H]12`, in assay [1], the cell count worked out at 600. The inhibition in assay [1] was -5.8% (inactive); in assay [3] it was -55.2% (inactive); in assay [7], 8.41% (inactive); in assay [8], 28.6% (inactive). In addition, the inhibition of aggregation in assay [2] is -12.4% (inactive). The nuclei count in assay [2] was 77.9%; in assay [3] it was 113%. Besides, the fluorescence slope in assay [4] is -0.491 (inactive). Moreover, the NADPH fluorescence slope in assay [5] is 1.1e-05 (inactive). Also, the slope in assay [6] is 0.00714 (inactive).

As for `O=C(Nc1ccc(S(=O)(=O)Nc2ccc(Cl)cc2)cc1)C1CCCO1` (centres undefined), the cell count in assay [1] came to 629. Besides, the inhibition in assay [1] is -6.5% (inactive); in assay [3], 7.3% (inactive); in assay [7], 14.5% (inactive); in assay [8] it was -12.8% (inactive). For the same compound, in assay [2], the inhibition of aggregation is 3.9% (inactive). Also, the nuclei count in assay [2] worked out at 104%; in assay [3], 101%. In addition, in assay [4], the fluorescence slope was -0.415 (inactive). For the same compound, the NADPH fluorescence slope in assay [5] was -4.8e-05 (inactive). Moreover, the slope in assay [6] was 0.0052 (inactive).

In the case of `Cc1ccc(-n2ncc(C(=O)N3CCc4ccccc4C3)c2NC(=O)c2ccco2)cc1C`, the cell count in assay [1] was 425. Besides, the inhibition in assay [1] was 10.2% (inactive); in assay [3] it was 0.3% (inactive); in assay [7], 2.03% (inactive); in assay [8], 20.1% (inactive). Moreover, the inhibition of aggregation in assay [2] was -0.3% (inactive). Moreover, the nuclei count came to 100% in assay [2] and 114% in assay [3]. Moreover, the fluorescence slope in assay [4] was -0.415 (inactive). For the same compound, in assay [5], the NADPH fluorescence slope is -9.8e-05 (inactive). Moreover, in assay [6], the slope was 0.00658 (inactive).

With `O=C1CCCN1Cc1ncnn1-c1ccccc1`, the cell count in assay [1] is 453. Also, the inhibition in assay [1] is -1.8% (inactive); in assay [3], -85.8% (inactive); in assay [7] it was 7.63% (inactive); in assay [8] it was 3.72% (inactive). In addition, in assay [2], the inhibition of aggregation is 10.2% (inactive). The nuclei count was determined as 114% in assay [2] and 131% in assay [3]. In assay [4], the fluorescence slope was -0.349 (inactive). For the same compound, the NADPH fluorescence slope in assay [5] is -6.8e-05 (inactive). Also, the slope in assay [6] was 0.00512 (inactive).

In the case of `Cc1cccc(OCC(=O)N(Cc2cccs2)C2CCS(=O)(=O)C2)c1C` (centres undefined), the cell count in assay [1] came to 220. Besides, the inhibition is 2.4% (inactive) in assay [1], -142% (inactive) in assay [3], 13.8% (inactive) in assay [7] and 16.1% (inactive) in assay [8]. In addition, the inhibition of aggregation in assay [2] was 0.4% (inactive). For the same compound, the results for the nuclei count in assay [2] and in assay [3] were 88.1% and 112%, respectively. In assay [4], the fluorescence slope was -0.639 (inactive). Besides, the NADPH fluorescence slope in assay [5] was -3.9e-05 (inactive). Further, the slope in assay [6] is 0.00768 (inactive).

Take `Cc1cc(C)n(-c2ccc3cccc(NS(C)(=O)=O)c3n2)n1`: the cell count in assay [1] worked out at 221. Besides, the inhibition was 13.2% (inactive) in assay [1], 26.7% (inactive) in assay [3], 11% (inactive) in assay [7] and 12.8% (inactive) in assay [8]. In addition, the inhibition of aggregation in assay [2] is -10.7% (inactive). The nuclei count came out at 76.6% in assay [2] and 107% in assay [3]. Also, the fluorescence slope in assay [4] was -0.392 (inactive). Moreover, the NADPH fluorescence slope in assay [5] is -3.1e-05 (inactive). Besides, the slope in assay [6] was 0.00539 (inactive).

On to `O=C(CCC(=O)c1cccs1)NCc1ccccc1`, for which the cell count in assay [1] came to 462. The inhibition was -0.2% (inactive) in assay [1], -24.2% (inactive) in assay [3], -1.41% (inactive) in assay [7] and 1.97% (inactive) in assay [8]. For the same compound, the inhibition of aggregation in assay [2] is -5.4% (inactive). Also, the values for the nuclei count in assay [2] and in assay [3] were 111% and 132%, respectively. In addition, the fluorescence slope in assay [4] is -0.622 (inactive). Moreover, in assay [5], the NADPH fluorescence slope was -5.1e-06 (inactive). In addition, the slope in assay [6] is 0.0103 (inactive).

For `CCN1C(=O)c2cccc3c(NC(=O)c4ccc(S(=O)(=O)N(C)C)cc4)ccc1c23`, the cell count in assay [1] worked out at 323. For the same compound, the inhibition in assay [1] was -7.9% (inactive); in assay [3], -23.9% (inactive); in assay [7] it was 23.8% (inactive); in assay [8], 30.8% (inactive). Besides, the inhibition of aggregation in assay [2] is -2.1% (inactive). Besides, the nuclei count worked out at 109% in assay [2] and 111% in assay [3]. Also, in assay [4], the fluorescence slope was -0.319 (inactive). In assay [5], the NADPH fluorescence slope was -4.5e-05 (inactive). In assay [6], the slope was 0.0056 (inactive).

For the compound `O=C(c1ccco1)N1CCN(CCCCN2C(=O)c3ccccc3C2=O)CC1`, the cell count in assay [1] came out at 265. Also, the inhibition in assay [1] is 26.7% (inactive); in assay [3] it was 5.7% (inactive); in assay [7], 15.1% (inactive); in assay [8], 36.3% (inactive). Moreover, the inhibition of aggregation in assay [2] is 16% (inactive). Besides, the nuclei count in assay [2] came out at 89.1%; in assay [3] it was 95.4%. The fluorescence slope in assay [4] was -0.593 (inactive). For the same compound, in assay [5], the NADPH fluorescence slope was 4.7e-06 (inactive). In addition, the slope in assay [6] was 0.00572 (inactive).

Take `CCOc1cccc(-c2nnc3sc(COc4ccc(OC)cc4)nn23)c1`: the cell count in assay [1] was 534. For the same compound, the inhibition in assay [1] is 7.7% (inactive); in assay [3], -93.7% (inactive); in assay [7] it was 7.6% (inactive); in assay [8], 17.6% (inactive). Further, the inhibition of aggregation in assay [2] is -2.2% (inactive). Besides, the nuclei count was 95.7% in assay [2] and 118% in assay [3]. Also, in assay [4], the fluorescence slope is -0.433 (inactive). Further, in assay [5], the NADPH fluorescence slope was -3.1e-05 (inactive). In assay [6], the slope is 0.00731 (inactive).

As for `Cn1cc(C2NC(=O)c3c(sc4c3CCCC4)N2)c2ccccc21` (centres undefined), the cell count in assay [1] was determined as 561. Besides, the inhibition in assay [1] is 9.2% (inactive); in assay [3], -37.2% (inactive); in assay [7] it was 2.79% (inactive); in assay [8] it was 21.2% (inactive). In addition, in assay [2], the inhibition of aggregation is 17.3% (inactive). For the same compound, the nuclei count in assay [2] was 98.8%; in assay [3], 112%. For the same compound, the fluorescence slope in assay [4] is -0.384 (inactive). For the same compound, the NADPH fluorescence slope in assay [5] is 3.8e-05 (inactive). Besides, the slope in assay [6] was 0.00476 (inactive).

As for `Cc1nc(SCC(=O)CC(=O)OC(C)C)c(C#N)c(C)c1C`, the cell count in assay [1] was determined as 718. Moreover, the inhibition in assay [1] was -3.5% (inactive); in assay [3] it was 34.6% (inactive); in assay [7], 5.7% (inactive); in assay [8] it was -3.09% (inactive). In addition, in assay [2], the inhibition of aggregation is -22.8% (inactive). Moreover, the nuclei count in assay [2] came out at 118%; in assay [3], 99.8%. Also, in assay [4], the fluorescence slope is -0.332 (inactive). For the same compound, the NADPH fluorescence slope in assay [5] was 1.6e-05 (inactive). Also, the slope in assay [6] was 0.00527 (inactive).

In the case of `CC(=O)OCC1OC(c2ccccc2)C(OC(C)=O)C(OC(C)=O)C1OC(C)=O` (centres undefined), in assay [1], the cell count was determined as 274. Further, the inhibition in assay [1] was -5% (inactive); in assay [3], -26.4% (inactive); in assay [7], 6.22% (inactive); in assay [8], 34.3% (inactive). Besides, the inhibition of aggregation in assay [2] is 15.4% (inactive). In addition, the nuclei count is 59.7% in assay [2] and 106% in assay [3]. For the same compound, the fluorescence slope in assay [4] was -0.351 (inactive). Also, the NADPH fluorescence slope in assay [5] was -2.1e-05 (inactive). Besides, in assay [6], the slope is 0.00646 (inactive).

The values are drawn from PubChem BioAssay.
